Results taken from publication PMC4336329 (PLoS ONE, 2015).
Among all 310,000 compounds or so, about 2,200 (0.71%) showed an effect of 50% or more. The effect is printed as a negative number. The full list was thinned out, with strong results kept by preference.

Target: human ether-à-go-go-related gene (hERG) potassium channel (human, UniProt Q12809)
Assay: primary screen, population patch clamp on CHO cells stably expressing hERG; higher = less effect of the substance

human ether-à-go-go-related gene (hERG) potassium channel, sequence (Q12809 whole entry, looked up): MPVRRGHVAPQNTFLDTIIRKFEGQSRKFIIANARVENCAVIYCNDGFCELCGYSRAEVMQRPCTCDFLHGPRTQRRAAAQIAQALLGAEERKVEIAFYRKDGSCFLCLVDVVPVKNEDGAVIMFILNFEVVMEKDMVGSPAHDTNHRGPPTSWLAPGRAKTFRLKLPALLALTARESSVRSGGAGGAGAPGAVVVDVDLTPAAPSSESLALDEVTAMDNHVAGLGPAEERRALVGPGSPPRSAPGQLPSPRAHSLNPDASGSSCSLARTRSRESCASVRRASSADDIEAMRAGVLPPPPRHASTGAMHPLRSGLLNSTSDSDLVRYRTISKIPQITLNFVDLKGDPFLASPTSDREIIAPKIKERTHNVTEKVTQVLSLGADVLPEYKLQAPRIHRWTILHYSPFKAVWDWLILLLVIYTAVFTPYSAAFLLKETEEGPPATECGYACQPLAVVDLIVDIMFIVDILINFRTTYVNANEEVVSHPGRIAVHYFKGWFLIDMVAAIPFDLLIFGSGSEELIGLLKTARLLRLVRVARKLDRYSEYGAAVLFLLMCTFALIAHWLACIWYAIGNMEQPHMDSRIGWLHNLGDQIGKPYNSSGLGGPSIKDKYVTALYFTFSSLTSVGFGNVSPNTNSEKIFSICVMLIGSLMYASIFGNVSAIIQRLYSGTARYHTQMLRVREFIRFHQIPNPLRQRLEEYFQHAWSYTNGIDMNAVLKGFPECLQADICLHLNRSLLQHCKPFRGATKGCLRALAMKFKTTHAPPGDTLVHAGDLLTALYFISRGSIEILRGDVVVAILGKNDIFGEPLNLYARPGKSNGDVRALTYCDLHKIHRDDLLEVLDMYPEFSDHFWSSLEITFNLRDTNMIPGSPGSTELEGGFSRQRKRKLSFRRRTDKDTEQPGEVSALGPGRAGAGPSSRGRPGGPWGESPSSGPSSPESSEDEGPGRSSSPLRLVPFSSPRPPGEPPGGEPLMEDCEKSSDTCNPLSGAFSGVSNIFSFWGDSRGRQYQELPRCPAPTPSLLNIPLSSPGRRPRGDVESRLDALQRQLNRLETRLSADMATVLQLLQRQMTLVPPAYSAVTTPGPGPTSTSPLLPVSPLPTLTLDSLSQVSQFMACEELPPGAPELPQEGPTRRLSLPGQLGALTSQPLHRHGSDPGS

| Compound | hERG current change (%, negative = inhibition) at 1uM [%] |
| --- | --- |
| O=C(Nn1cnnc1)c1cc([N+](=O)[O-])cc([N+](=O)[O-])c1 | 5.11 |
| O=C(CSc1nc2ccccc2c(=O)n1Cc1ccco1)N1CCCCCC1 | -82.8 |
| COc1cc(O)c(C(CCN2CCN(c3ccccc3)CC2)c2ccc3c(c2)OCO3)c(OC)c1 (stereo not drawn) | 5.8 |
| Cc1cc(C)n(CCN(C)C(=O)C2CCC(=O)N(CCN3CCOCC3)C2)n1 (stereo not drawn) | 16.1 |
| CC(=O)c1cccc(OCC(O)CN2CCN(S(=O)(=O)c3c(F)cccc3F)CC2)c1.O=C(O)C(=O)O (stereo not drawn) | 1.4 |
| Cc1csc(N2CCCC2c2nc3cc(Cl)c(N4CCCCC4)cc3n2CCOCCO)n1 (stereo not drawn) | -2.57 |
| Cc1ccc(C)c(CN2C(=O)CSc3ccc(C(=O)NCCN4CCOCC4)cc32)c1 | 20.1 |
| O=C(NCc1ccco1)c1scc2c1OCCO2 | 6.64 |
| CCOC(=O)C1CCCN(CCC(=O)Nc2cc(C)ccc2C)C1.Cl (stereo not drawn) | -8.02 |
| O=C(Nc1cc(C(=O)N2CCCC2)ccc1N1CCCC1)c1ccccc1F | -82.8 |
| COc1ccc(Cl)c(N2CCN(CCCNC(=O)Nc3ccc(C)cc3)CC2)c1 | -24.5 |
| O=C(Oc1ccc2ccc(=O)oc2c1)c1ccccc1 | 9.28 |
| CCCN(c1ccc(OCC)cc1)S(=O)(=O)c1ccc2c(c1)CCN2C(=O)CCC(=O)O | 12.5 |
| Cc1ccccc1OCCC(=O)OCC(=O)c1c(N)n(CC(C)C)c(=O)n(C)c1=O | -63.8 |
| CSc1ccc(/C=C(/NC(=O)c2ccccc2)C(=O)NCCCn2ccnc2)cc1 | -15.6 |
| CC(C)(C)c1ccc(CSc2cnn(C(C)(C)C)c(=O)c2Cl)cc1 | 15.7 |
| COc1ccccc1C(=O)NC(=O)CSc1nncn1C | 18.2 |
| Nc1nc(CSc2nnnn2-c2ccc(Cl)cc2)nc(N2CCOCC2)n1 | 11.5 |
| CCN(CC)S(=O)(=O)c1ccc(C)c(NC(=O)CNCCN(C(C)C)C(C)C)c1.O=C(O)C(=O)O | -66.5 |
| CCN1CCCC(OC(=O)C(c2ccccc2)c2ccccc2)C1.Cl (stereo not drawn) | -53 |
| COc1ccc(CN2CCN(C(C)C)C(CCO)C2)cc1Cn1cccn1 (stereo not drawn) | 12 |

| Compound | hERG current change (%, negative = inhibition) at 1uM [%] |
| --- | --- |
| COCCSc1nc2c(c(=O)[nH]c(=O)n2C)n1Cc1cccc(C)c1 | -5.69 |
| O=C(N/C(=C\c1cccs1)C(=O)N1CCCCCC1)c1ccccc1 | 1.61 |
| Cc1nn(Cc2ccccc2)c(C)c1NC(=O)CSc1nc2c(c(C(F)(F)F)n1)CCc1ccccc1-2 | 2.11 |
| CCOc1cc(C)ccc1OCc1nnc(SCC(=O)c2cccc([N+](=O)[O-])c2)n1CC | -1.84 |
| O=C1CC2(CCN(C(=O)c3ccc(F)cc3)CC2)Oc2ccccc21 | -42.2 |
| CCCCNC(=O)N1CCN(Cc2ccc(F)cc2)CC1 | 9.29 |
| CCCC(=O)Nc1cc(C(=O)O)ccc1Sc1ccc(C)cc1 | 10.9 |
| O=C(Nc1cccc(Cl)c1N1CCCC1)c1ccc([N+](=O)[O-])o1 | 9.79 |
| O=C(Nc1ccc(NC(=O)c2cccc([N+](=O)[O-])c2)cc1)c1cccc([N+](=O)[O-])c1 | 9.44 |
| CC(=O)Oc1cc2c(cc1Cl)C1(CC(c3ccccc3Cl)O2)CC(C)(C)NC(=S)N1 (stereo not drawn) | 4.5 |
| Cl.Fc1ccc(C(OCCN2CCN(CCCc3ccccc3)CC2)c2ccc(F)cc2)cc1 | -71.3 |
| Nc1nc(CN2CCC(Cc3ccccc3)CC2)nc(Nc2ccccc2)n1 | -87.4 |
| O=c1c2ccccc2n2cnnc2n1-c1ccccc1 | 2.26 |
| CCCCN(CC)CCNC(=O)c1cn(-c2ccc(Cl)cc2)c(=O)c2ccccc12 | -81.6 |
| O=C(NCCN1CCN(C(=O)c2cc3ccccc3oc2=O)CC1)c1cc2ccccc2oc1=O | -0.615 |
| Cn1c(=O)oc2cc(S(=O)(=O)NCCN3CCN(c4ccccc4F)CC3)ccc21 | 3.83 |
| COc1ccccc1CCNC(=O)C1CCN(c2nnc(C)c3c(C)n(-c4ccc(C)cc4)nc23)CC1 | 14.7 |
| COc1cc(C(CCN2CCCCC2)c2c(OC)cc(OC)c3c(-c4ccccc4)cc(=O)oc23)cc(OC)c1OC (stereo not drawn) | -12 |
| CCn1c(/C(C#N)=N/O)nc2ccccc21 | 6.1 |
| Cc1ccccc1-c1ccc(/C=C2/SC(N3CCOCC3)=NC2=O)o1 | -3.7 |
| CCN(CC)S(=O)(=O)c1cc(C(=O)N(C)CC(=O)Nc2ccc(Cl)cc2)ccc1Cl | -1.15 |

| Compound | hERG current change (%, negative = inhibition) at 1uM [%] |
| --- | --- |
| COc1ccc(/C=C/CN2CCN(CCc3ccccc3)C(CCO)C2)cc1 (stereo not drawn) | -61.7 |
| CC(C)CCN1CCN(CCCc2ccccc2)CC1CCO (stereo not drawn) | -1.8 |
| Cc1ccc(C(=O)N/C(=C\c2cccs2)C(=O)NCCCn2ccnc2)cc1C | -32.3 |
| O=C(NN1C(=O)c2ccccc2NC1c1ccco1)c1ccccc1 (stereo not drawn) | 4.38 |
| COc1cccc(/C=C/c2nc3c(cnn3-c3ccccc3)c(=O)[nH]2)c1 | 9.85 |
| CCN(CC)c1ccc(CNc2nc3ccccc3n2CCN2CCCCC2)cc1 | -18 |
| C=CCc1ccccc1OCC(O)CN1CCN(c2ccccc2OC)CC1.Cl (stereo not drawn) | -52.3 |
| COc1ccc(S(=O)(=O)N2CCN(C/C=C/c3ccccc3)CC2)cc1F | 8.5 |
| CC(=O)Nc1ccc2oc(C)nc2c1 | 22.4 |
| CC(C)CC(=O)Nc1cc2nn(-c3ccccc3)nc2cc1Cl | -0.947 |
| CN(C)S(=O)(=O)c1ccc(C(=O)OCCCN=C2NS(=O)(=O)c3ccccc32)cc1 | -5.83 |
| CCN1CCN(c2c(Cl)cccc2NC(=O)c2ccc([N+](=O)[O-])o2)CC1 | -77 |
| CCCCCC(=O)Nc1cccc(-c2nc3ncccc3o2)c1 | 0.93 |
| CCCCN(Cc1ccccc1)C1CCN(Cc2ccccc2)CC1 | -14.5 |
| Nc1c(Cl)cc(C(=O)c2c3ccc(C(F)(F)F)cc3[n+]([O-])n2CCC[NH3+])cc1Cl.[Cl-] | -37.3 |
| O=C(CN1CCN(C(=O)C2COc3ccccc3O2)CC1)Nc1ccc(F)cc1 (stereo not drawn) | -63.5 |
| O=[N+]([O-])c1cccc(Cl)c1CSc1ccccn1 | 11 |
| COc1ccc(-c2c[n+](CC(=O)c3ccccc3)c3n2CCCCC3)cc1.[Br-] | 13.7 |
| COc1ccc(C(=O)N2CCN(c3ccccn3)CC2)cc1 | 6.53 |
| O=S(=O)(c1ccccc1)N1CCN(C2CCN(Cc3ccccc3)CC2)CC1 | -64.1 |
| CCN(CC)/C(=N\S(=O)(=O)c1ccccc1C)c1ccccc1 | -5.09 |

| Compound | hERG current change (%, negative = inhibition) at 1uM [%] |
| --- | --- |
| Cl.O=C(Nc1ccc(Br)cn1)c1ccc(Br)s1 | 13.3 |
| Cc1ccc(NC(=O)/C(C#N)=C/c2ccsc2)c(C)c1 | 15.6 |
| COc1ccc(NC(=S)N(CCCN2CCCC2)Cc2cccs2)cc1 | -7.06 |
| Cl.OC(CN1C2=NCCCN2c2ccccc21)c1ccc(Cl)cc1 (stereo not drawn) | -76.2 |
| C=CCn1c(SCC(=O)Nc2sccc2C(N)=O)nc2ccc(Cl)cc2c1=O | 1.53 |
| CCC(C)(C(=O)NC1CCCCC1)N(CC1CCCO1)C(=O)CNC(=O)c1ccccc1 (stereo not drawn) | 9.5 |
| O=C(Nc1ccnn1C1CCN(Cc2ccccc2OC(F)F)CC1)c1cccnc1 | 2.05 |
| CCOC(=O)c1cnc2ccc(OC)cc2c1NCc1ccccc1 | -33.4 |
| Cc1ccc(NC(=O)c2noc(C(C)C)c2[N+](=O)[O-])cc1 | 4.81 |
| COc1ccc(OCC(O)Cn2c(=N)n(Cc3ccccc3)c3ccccc32)cc1.Cl (stereo not drawn) | -76.6 |
| Br.CCCCCCCCn1c2c(c(=N)c3c1CCC3)CCCC2 | -84.6 |
| COc1ccc(N2CCN(C(=O)c3nc4nc(C)cc(C)n4n3)CC2)cc1 | 7.39 |
| Cc1cc(=O)n2c(n1)OC(CO)C2 (stereo not drawn) | 12.1 |
| CN(CC1CCCN(CCc2ccc(Cl)cc2)C1)C(=O)c1ccco1 (stereo not drawn) | 11.1 |
| O=c1[nH]c(=O)n(CCc2ccc(F)cc2)c(O)c1/C=N/N1CCCCC1 | 11.7 |
| CS(=O)(=O)Nc1ccc(C(=O)Nc2ccccc2C(=O)NCc2ccco2)cc1 | -58 |
| CCOC(=O)/C(C#N)=C1/C=CN(c2ccccc2)C=N1 | 7.43 |
| CCOc1ccc(OCCNC2CCCC2)cc1 | 2.09 |
| CCOc1ccccc1CN1CCC(n2nccc2NC(=O)CCCc2ccccc2)CC1 | -29.2 |
| COCCN1Cc2cccc(C(=O)NCc3ccccc3OC)c2C1=O | 3.2 |
| O=C(Nc1ccc(Cl)cc1)c1cc(S(=O)(=O)N2CCOCC2)cs1 | -7.43 |
